The values that follow come from the supplement of paper PMC12645437, “Orthogonal IMiD-Degron Pairs Induce Selective Protein Degradation in Cells” (ACS Chemical Biology, 2025).

The target in the assay is T1, CRBN, Q96SW2.
T1 chain: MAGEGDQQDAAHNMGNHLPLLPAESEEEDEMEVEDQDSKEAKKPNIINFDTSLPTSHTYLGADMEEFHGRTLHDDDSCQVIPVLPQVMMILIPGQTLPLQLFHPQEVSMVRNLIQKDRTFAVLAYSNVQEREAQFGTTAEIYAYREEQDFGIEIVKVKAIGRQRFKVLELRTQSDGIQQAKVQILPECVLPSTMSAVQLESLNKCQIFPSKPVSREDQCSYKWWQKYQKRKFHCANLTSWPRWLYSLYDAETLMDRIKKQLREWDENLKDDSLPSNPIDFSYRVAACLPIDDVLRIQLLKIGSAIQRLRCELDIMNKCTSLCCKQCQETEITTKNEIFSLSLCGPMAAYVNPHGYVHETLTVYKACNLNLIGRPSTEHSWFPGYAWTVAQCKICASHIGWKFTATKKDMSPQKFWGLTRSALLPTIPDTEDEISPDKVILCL
The assay can be described thus: log2 fold change of degron read counts, EGFP-low vs EGFP+ sorted cells (limma voom), compound-induced degradation; higher = more compound-induced degradation of the degron-EGFP fusion; degrons are variants of IKZF1/3 zinc finger 2; compound dose not given here. As to conditions: Jurkat, 18 h. As to the method: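 Pooled library of 8380 IKZF3 ZF2 degron mutants (positions 146-167 varied within the IKZF3 130-189 degron; only the varied core is printed, flanks not printed) fused to EGFP with IRES-mCherry, lentivirally expressed in Jurkat cells. mCherry+ cells were treated with one IMiD compound for 18 h (dose not stated) and FACS-sorted into EGFP-low and EGFP+ populations. Degron sequences were counted by NGS, and log2FC (EGFP-low vs EGFP+) was estimated by limma voom over 3 biological replicates.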

[1] abbreviates: compound: compound 19 (5-tert-butyl-thalidomide).
Where [2] appears, read: compound: compound 22 (5-morpholino-thalidomide).
The mark [3] stands for this setting: compound: compound 33 (diphenyl IMiD analogue).

The full ranking holds about 8,300 sequences; the median of “log2 fold change of degron read counts, EGFP-low vs EGFP+ sorted cells (limma voom), compound-induced degradation” is about -1.1, and the highest 2% start at about 3.2. Only a selection was taken, and the highest values are over-represented in it overall.
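Further: pooled lentiviral library of zinc finger degron-EGFP fusions in mCherry-positive Jurkat cells, FACS-sorted after compound exposure, with degron abundance counted by next-generation sequencing.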

B1: 46F_47S_49N_50I_52G_53A_54T_55F_67L_, Q9UKT9 (peptide)
chain: FSCNICGATFTQKGNLLRHIKL
In the case of B1, the “log2 fold change of degron read counts” value by setting is: under setting [1], 0.862; under setting [2], 1.72; under setting [3], 1.81; (compound: thalidomide) 0.773.

B2: 46F_47R_49S_50V_52G_53H_54P_55F_67L_, Q9UKT9 (peptide)
chain: FRCSVCGHPFTQKGNLLRHIKL
Take B2: the “log2 fold change of degron read counts” value under setting [1] was -1.61, the “log2 fold change of degron read counts” value under setting [2] was 0.0411, the “log2 fold change of degron read counts” value under setting [3] is -0.252 and the “log2 fold change of degron read counts” value (compound: thalidomide) was -0.256.

B3: 46L_47D_49N_50Q_52G_53F_54V_55C_67L_, Q9UKT9 (peptide)
chain: LDCNQCGFVCTQKGNLLRHIKL
As for B3, the “log2 fold change of degron read counts” value under setting [1] is -1.84, the “log2 fold change of degron read counts” value under setting [2] is -2.2, the “log2 fold change of degron read counts” value under setting [3] was -2.2 and the “log2 fold change of degron read counts” value (compound: thalidomide) was -1.82.

B4: 46F_47D_49N_50V_52G_53A_54S_55F_67L_, Q9UKT9 (peptide)
chain: FDCNVCGASFTQKGNLLRHIKL
On to B4, for which the “log2 fold change of degron read counts” value is, setting by setting: under setting [1], -0.855; under setting [2], -1.38; under setting [3], -1.21; (compound: thalidomide) -0.475.

B5: 46F_47D_49E_50I_52G_53R_54T_55F_67L_, Q9UKT9 (peptide)
chain: FDCEICGRTFTQKGNLLRHIKL
Take B5: the “log2 fold change of degron read counts” value is -2.33 under setting [1], -3.04 under setting [2], -1.56 under setting [3] and -1.64 (compound: thalidomide).

B6: 46F_47R_49E_50I_52G_53R_54S_55F_67L_, Q9UKT9 (peptide)
chain: FRCEICGRSFTQKGNLLRHIKL
On to B6, for which the “log2 fold change of degron read counts” value under setting [1] was -2.18, the “log2 fold change of degron read counts” value under setting [2] was -2.81, the “log2 fold change of degron read counts” value under setting [3] is -0.226 and the “log2 fold change of degron read counts” value (compound: thalidomide) was -0.504.

B7: 46F_47E_49N_50I_52G_53A_54I_55F_67L_, Q9UKT9 (peptide)
chain: FECNICGAIFTQKGNLLRHIKL
Take B7: the “log2 fold change of degron read counts” value reads like this: under setting [1], -2.22; under setting [2], -1.59; under setting [3], 0.523; (compound: thalidomide) 1.84.

B8: 46F_47W_49P_50V_52G_53A_54S_55F_67L_, Q9UKT9 (peptide)
chain: FWCPVCGASFTQKGNLLRHIKL
As for B8, the “log2 fold change of degron read counts” value is 3.31 under setting [1], 3.48 under setting [2], 2.42 under setting [3] and 1.35 (compound: thalidomide).

B9: 46F_47E_49D_50V_52G_53A_54S_55F_67L_, Q9UKT9 (peptide)
chain: FECDVCGASFTQKGNLLRHIKL
On to B9, for which the “log2 fold change of degron read counts” value under setting [1] was -0.176, the “log2 fold change of degron read counts” value under setting [2] was -2.77, the “log2 fold change of degron read counts” value under setting [3] is -0.519 and the “log2 fold change of degron read counts” value (compound: thalidomide) was -0.688.

B10: 46F_47Y_49P_50V_52G_53A_54S_55F_67L_, Q9UKT9 (peptide)
chain: FYCPVCGASFTQKGNLLRHIKL
With B10, the “log2 fold change of degron read counts” value under setting [1] was 3.09, the “log2 fold change of degron read counts” value under setting [2] is 3.3, the “log2 fold change of degron read counts” value under setting [3] came to 2.34 and the “log2 fold change of degron read counts” value (compound: thalidomide) is 1.12.

B11: 46F_47V_49D_50V_52G_53A_54S_55F_67L_, Q9UKT9 (peptide)
chain: FVCDVCGASFTQKGNLLRHIKL
As for B11, the “log2 fold change of degron read counts” value under setting [1] is -1.45, the “log2 fold change of degron read counts” value under setting [2] is 1.32, the “log2 fold change of degron read counts” value under setting [3] was found to be 0.282 and the “log2 fold change of degron read counts” value (compound: thalidomide) was 0.656.

B12: 46F_47I_49P_50V_52G_53A_54S_55F_67L_, Q9UKT9 (peptide)
chain: FICPVCGASFTQKGNLLRHIKL
Take B12: the “log2 fold change of degron read counts” value by setting is: under setting [1], -0.331; under setting [2], 2.74; under setting [3], 2.17; (compound: thalidomide) 2.62.

B13: 46F_47L_49P_50V_52G_53A_54S_55F_67L_, Q9UKT9 (peptide)
chain: FLCPVCGASFTQKGNLLRHIKL
Regarding B13, the “log2 fold change of degron read counts” value by setting is: under setting [1], 0.819; under setting [2], -0.0304; under setting [3], 1.62; (compound: thalidomide) 1.37.

B14: 46F_47H_49P_50V_52G_53A_54S_55F_67L_, Q9UKT9 (peptide)
chain: FHCPVCGASFTQKGNLLRHIKL
On to B14, for which the “log2 fold change of degron read counts” value was 2.48 under setting [1], 2.53 under setting [2], 2.04 under setting [3] and 0.495 (compound: thalidomide).

B15: 46F_47W_49D_50V_52G_53A_54S_55F_67L_, Q9UKT9 (peptide)
chain: FWCDVCGASFTQKGNLLRHIKL
On to B15, for which the “log2 fold change of degron read counts” value is, setting by setting: under setting [1], 2.69; under setting [2], 3.48; under setting [3], 1.06; (compound: thalidomide) -0.779.

B16: 46F_47C_49P_50V_52G_53A_54S_55F_67L_, Q9UKT9 (peptide)
chain: FCCPVCGASFTQKGNLLRHIKL
Take B16: the “log2 fold change of degron read counts” value is, setting by setting: under setting [1], 3.07; under setting [2], 2.44; under setting [3], 2.49; (compound: thalidomide) 2.37.

B17: 46F_47T_49N_50Q_52G_53H_54I_55F_67L_, Q9UKT9 (peptide)
chain: FTCNQCGHIFTQKGNLLRHIKL
Regarding B17, the “log2 fold change of degron read counts” value under setting [1] is -3.22, the “log2 fold change of degron read counts” value under setting [2] was -3.78, the “log2 fold change of degron read counts” value under setting [3] was -2.72 and the “log2 fold change of degron read counts” value (compound: thalidomide) is -3.39.

B18: 46L_47F_49N_50Q_52G_53F_54T_55C_67L_, Q9UKT9 (peptide)
chain: LFCNQCGFTCTQKGNLLRHIKL
As for B18, the “log2 fold change of degron read counts” value is -0.962 under setting [1], -0.778 under setting [2], -1.34 under setting [3] and -1.55 (compound: thalidomide).

B19: 46F_47A_49N_50I_52G_53A_54W_55F_67L_, Q9UKT9 (peptide)
chain: FACNICGAWFTQKGNLLRHIKL
Regarding B19, the “log2 fold change of degron read counts” value is, setting by setting: under setting [1], -0.878; under setting [2], -0.37; under setting [3], -0.973; (compound: thalidomide) -1.22.

B20: 46F_47E_49N_50Q_52G_53R_54S_55F_67L_, Q9UKT9 (peptide)
chain: FECNQCGRSFTQKGNLLRHIKL
Consider B20, for which the “log2 fold change of degron read counts” value was -2.91 under setting [1], -4.04 under setting [2], -3.77 under setting [3] and -2.98 (compound: thalidomide).

B21: 46L_47M_49N_50Q_52G_53F_54P_55C_67L_, Q9UKT9 (peptide)
chain: LMCNQCGFPCTQKGNLLRHIKL
As for B21, the “log2 fold change of degron read counts” value reads like this: under setting [1], -2.18; under setting [2], -2.49; under setting [3], -1.64; (compound: thalidomide) -1.76.

B22: 46F_47E_49E_50I_52G_53H_54S_55F_67L_, Q9UKT9 (peptide)
chain: FECEICGHSFTQKGNLLRHIKL
For B22, the “log2 fold change of degron read counts” value by setting is: under setting [1], -3.4; under setting [2], -3.98; under setting [3], -3.41; (compound: thalidomide) -3.14.

B23: 46F_47S_49D_50V_52G_53A_54V_55F_67L_, Q9UKT9 (peptide)
chain: FSCDVCGAVFTQKGNLLRHIKL
On to B23, for which the “log2 fold change of degron read counts” value under setting [1] is -0.211, the “log2 fold change of degron read counts” value under setting [2] is -0.318, the “log2 fold change of degron read counts” value under setting [3] was 1.04 and the “log2 fold change of degron read counts” value (compound: thalidomide) is -0.804.

B24: 46F_47S_49P_50I_52G_53R_54V_55F_67L_, Q9UKT9 (peptide)
chain: FSCPICGRVFTQKGNLLRHIKL
On to B24, for which the “log2 fold change of degron read counts” value is -0.277 under setting [1], -0.0789 under setting [2], 1.53 under setting [3] and 0.556 (compound: thalidomide).

B25: 46F_47M_49E_50I_52G_53H_54F_55F_67L_, Q9UKT9 (peptide)
chain: FMCEICGHFFTQKGNLLRHIKL
On to B25, for which the “log2 fold change of degron read counts” value is, setting by setting: under setting [1], -3.03; under setting [2], -3.09; under setting [3], -2.32; (compound: thalidomide) -3.02.

B26: 46F_47L_49E_50I_52G_53A_54L_55F_67L_, Q9UKT9 (peptide)
chain: FLCEICGALFTQKGNLLRHIKL
Take B26: the “log2 fold change of degron read counts” value reads like this: under setting [1], -0.92; under setting [2], -1.27; under setting [3], 0.77; (compound: thalidomide) 1.46.

B27: 46F_47Y_49E_50I_52G_53A_54L_55F_67L_, Q9UKT9 (peptide)
chain: FYCEICGALFTQKGNLLRHIKL
For the sequence B27, the “log2 fold change of degron read counts” value reads like this: under setting [1], 3.29; under setting [2], 3.38; under setting [3], 2.38; (compound: thalidomide) 0.365.

B28: 46F_47D_49E_50I_52G_53A_54L_55F_67L_, Q9UKT9 (peptide)
chain: FDCEICGALFTQKGNLLRHIKL
As to B28, the “log2 fold change of degron read counts” value reads like this: under setting [1], -0.733; under setting [2], -1.67; under setting [3], 0.189; (compound: thalidomide) -0.124.

B29: 46F_47A_49E_50I_52G_53A_54L_55F_67L_, Q9UKT9 (peptide)
chain: FACEICGALFTQKGNLLRHIKL
Consider B29, for which the “log2 fold change of degron read counts” value reads like this: under setting [1], 2.71; under setting [2], 0.321; under setting [3], 0.174; (compound: thalidomide) -0.494.

B30: 46F_47F_49E_50I_52G_53A_54L_55F_67L_, Q9UKT9 (peptide)
chain: FFCEICGALFTQKGNLLRHIKL
As for B30, the “log2 fold change of degron read counts” value is, setting by setting: under setting [1], 3.18; under setting [2], 2.91; under setting [3], 1.74; (compound: thalidomide) 0.646.

B31: 46F_47Q_49E_50I_52G_53A_54L_55F_67L_, Q9UKT9 (peptide)
chain: FQCEICGALFTQKGNLLRHIKL
Turning to B31, the “log2 fold change of degron read counts” value under setting [1] was -1.22, the “log2 fold change of degron read counts” value under setting [2] turned out to be 1.46, the “log2 fold change of degron read counts” value under setting [3] was 1.74 and the “log2 fold change of degron read counts” value (compound: thalidomide) turned out to be 3.53.
